The target in assay [1] is Hepatocyte nuclear factor 3-beta (Homo sapiens) (UniProt Q9Y261). Put plainly: ATG_FoxA2_CIS: Attagene CIS-FACTORIAL HepG2 Assay for human Forkhead box A2 (FOXA2) (AID 2282942). The conditions noted are these: HepG2 cis-reporter transcription factor activity, 24 h; actives raise or lower the signal. In short, it runs like this: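 Endogenous transcription factor activity was read in HepG2 cells carrying transiently transfected cis-promoter reporter units. After 24 h dosing, reporter mRNA was quantified by RT-PCR and capillary electrophoresis, and values fitted bidirectionally versus DMSO.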

Assay [2] is described as follows: ATG_RORE_CIS: Attagene CIS-FACTORIAL HepG2 Assay for human RAR-related Orphan Receptor Element (RORE) (AID 2282959). The settings on record: HepG2 Attagene cis-factorial RORE reporter, mRNA; actives raise or lower the signal. A digest of the protocol:
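Cells were HepG2 carrying transfected cis-regulated reporter constructs, dosed for 24 hours. Total RNA was reverse-transcribed and reporter cDNA amplified, fluorescently labeled and sized by capillary electrophoresis. Activity was fitted bidirectionally relative to DMSO.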

Assay [3] can be described thus: ATG_Sox_CIS: Attagene CIS-FACTORIAL HepG2 Assay for human SRY-box transcription factor (SOX) (AID 2282960). The conditions noted are these: HepG2 Attagene cis-factorial SOX reporter, mRNA; actives raise or lower the signal. A digest of the protocol: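 Transient MRTU transfection of HepG2; 24 h compound incubation; TriZol RNA, oligo(dT) RT, PCR, 6-FAM primer extension, HpaI cut, CE. Bidirectional fit, DMSO = baseline.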

Assay [4] deals with Transcription factor Sp1 (Homo sapiens) (UniProt P08047). Put plainly: ATG_Sp1_CIS: Attagene CIS-FACTORIAL HepG2 Assay for human Specificity Protein 1 (Sp1) (AID 2282961). The conditions noted are these: HepG2 Sp1 cis-reporter transcription, actives raise or lower the signal. In short, it runs like this:
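Endogenous Sp1 activity was gauged in human liver HepG2 cells bearing transfected reporter units under a cis-regulating promoter. After 24 h dosing, reporter mRNA was quantified by RT-PCR with capillary electrophoresis, and activity fitted bidirectionally versus DMSO.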

Assay [5] can be described thus: ATG_SREBP_CIS: Attagene CIS-FACTORIAL HepG2 Assay for human Sterol Regulatory Element Binding (SREBP) (AID 2282962). The settings on record: HepG2 Attagene cis-factorial SREBP reporter, mRNA; actives raise or lower the signal. In short, it runs like this: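 In this cis-format assay, HepG2 liver cells express reporters controlled by promoter elements responsive to native transcription factors. Exposure lasts 24 h; reporter mRNA fluorescence from capillary electrophoresis gives the signal, fitted bidirectionally against DMSO.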

The target of assay [6] is Signal transducer and activator of transcription 3 (Homo sapiens) (UniProt P40763). Briefly: ATG_STAT3_CIS: Attagene CIS-FACTORIAL HepG2 Assay for human Signal Transducer and Activator of Transcription 3 (STAT3) (AID 2282963). The conditions noted are these: HepG2, Attagene cis-factorial STAT3 reporter transcription; actives raise or lower the signal. A digest of the protocol:
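Readout: fluorescent reporter mRNA fragments resolved by capillary electrophoresis. Setup: HepG2 transfected with MRTUs reporting endogenous transcription-factor activity, dosed 24 h. Gain or loss of signal fitted bidirectionally against DMSO control.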

A short description of assay [7]: ATG_TA_CIS: Attagene CIS-FACTORIAL HepG2 Assay for human TA Basal Promoter (AID 2282964). The conditions noted are these: HepG2 Attagene CIS-factorial TA basal promoter reporter; actives raise or lower the signal. In short, it runs like this:
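HepG2 cells transiently transfected with multiple reporter units under cis promoter elements, reporting endogenous transcription factor activity; this endpoint tracks the TA basal promoter as background control. Reporter mRNA after 24 h dosing measured by RT-PCR/capillary electrophoresis; bidirectional fits versus DMSO.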

Assay [8] in a line: ATG_TCF_b_cat_CIS: Attagene CIS-FACTORIAL HepG2 Assay for human T-Cell-Factor with beta-catenin (TCF/b-cat) (AID 2282965). The settings on record: HepG2 TCF/beta-catenin cis-reporter transcription, actives raise or lower the signal. In short, it runs like this:
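HepG2 cells transiently transfected with cis-promoter-driven multiplexed reporter units; reporter mRNA measured 24 h after dosing by RT-PCR, FAM labelling, HpaI digestion and capillary electrophoresis. Bidirectional fitting relative to DMSO baseline.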

A short description of assay [9]: ATG_TAL_CIS: Attagene CIS-FACTORIAL HepG2 Assay for human TAL Basal Promoter (AID 2282966).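 Further: background control endpoint measuring basal TAL promoter reporter mRNA not a specific factor.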 The settings on record: HepG2 Attagene cis-factorial TAL promoter reporter; actives raise or lower the signal. In short, it runs like this: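 Human hepatoma HepG2 cells, transfected with promoter-regulated reporter units, were treated 24 h. Reporter transcript levels, measured through RT-PCR and capillary electrophoresis, were fitted for gain or loss relative to DMSO.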

A short description of assay [10]: ATG_VDRE_CIS: Attagene CIS-FACTORIAL HepG2 Assay for human Vitamin D Receptor Element (VDRE) (AID 2282968). The conditions noted are these: HepG2 VDRE cis-reporter transcription, actives raise or lower the signal. A digest of the protocol:
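Transient MRTU transfection of HepG2, 24 h compound exposure. Readout: reporter transcripts via RT-PCR and capillary electrophoresis, fluorescence. Bidirectional fit vs DMSO.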

Assay [11] addresses Transcriptional activator Myb (Homo sapiens) (UniProt P10242). Put plainly: ATG_Myb_CIS: Attagene CIS-FACTORIAL HepG2 Assay for human Myeloblastosis (Myb) Proto-Oncogene Transcription Factor (AID 2282986). The conditions noted are these: HepG2 Attagene CIS-FACTORIAL Myb reporter transcription; actives raise or lower the signal. A digest of the protocol:
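Steps: transfect HepG2 with cis-regulated reporter units; dose with chemical for 24 h; isolate RNA, reverse-transcribe, PCR-amplify and FAM-label reporter sequences; digest with HpaI; resolve by capillary electrophoresis. Activity fitted in both directions relative to DMSO.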

Assay [12] addresses Myc proto-oncogene protein (Homo sapiens) (UniProt P01106). Briefly: ATG_Myc_CIS: Attagene CIS-FACTORIAL HepG2 Assay for human Myelocytomatosis (Myc) Proto-Oncogene Transcription Factor (AID 2282990). The conditions noted are these: HepG2, Attagene cis-reporter transcription factor activity; actives raise or lower the signal. A digest of the protocol:
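Transiently transfected HepG2 cells bearing cis-promoter reporter units for endogenous transcription factors; 24 h exposure. Reporter mRNA measured by RT-PCR, 6-FAM primer extension, HpaI cut and capillary electrophoresis; bidirectional fit relative to DMSO.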

Assay [13] is described as follows: ATG_Oct_MLP_CIS: Attagene CIS-FACTORIAL HepG2 Assay for human Octamer-Binding Transcription Factor (Oct) (AID 2282993). The settings on record: HepG2 Attagene cis-factorial Oct reporter, mRNA; actives raise or lower the signal. In short, it runs like this: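 HepG2 cells transiently transfected with cis-element-driven reporter transcription units (endogenous TF activity); 24 h compound exposure. Reporter mRNA quantified by RT-PCR, 6-FAM labelling, HpaI digestion and capillary electrophoresis; bidirectional fit versus DMSO baseline.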

For assay [14], the target named is Cellular tumor antigen p53 (Homo sapiens) (UniProt P04637). Briefly: ATG_p53_CIS: Attagene CIS-FACTORIAL HepG2 Assay for human p53 Transcription Factor (AID 2282994). The settings on record: HepG2 p53 cis-element reporter, Attagene mRNA; actives raise or lower the signal. A digest of the protocol: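 In HepG2 cells, reporter transcription units under cis-regulatory promoters were transiently introduced. Following 24 h treatment, RNA was processed to labelled, digested cDNA fragments read by capillary electrophoresis; fitting was bidirectional versus DMSO.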

Assay [15] deals with Nuclear receptor subfamily 1 group I member 2 (Homo sapiens) (UniProt O75469). Briefly: ATG_PXR_TRANS: Attagene TRANS-FACTORIAL HepG2 Assay for human Pregnane X Receptor (PXR) (AID 2283008; active means hit-call score of the fitted dose curve at least 0.9, where 1 is the maximum). A digest of the protocol: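 Multiplexed TRANS reporter panel in HepG2; this component tracks PXR-Gal4-driven reporter mRNA after 24 h dosing, measured by RT-PCR with capillary electrophoresis fluorescence, fitted against DMSO.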

Assay [16] can be described thus: ATG_XTT_Cytotoxicity: Cytotoxicity Assessment in the Attagene TRANS-FACTORIAL HepG2 Assay (AID 2283584; active means hit-call score of the fitted dose curve at least 0.9, where 1 is the maximum). A digest of the protocol: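 24 h chemical exposure of reporter-transfected HepG2; XTT signal loss vs DMSO indicates cytotoxicity.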
Assay [17] concerns the target Heat shock factor protein 1 (Homo sapiens) (UniProt Q00613). Briefly: ATG_HSE_CIS: Attagene CIS-FACTORIAL HepG2 Assay for human Heat Shock Transcription Factor 1 (HSE) (AID 2282953). The conditions noted are these: HepG2 HSE cis-reporter, Attagene RNA transcription; actives raise or lower the signal. In short, it runs like this: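 HepG2 cells transfected with cis-promoter reporter units sensing endogenous transcription factor activity; reporter mRNA quantified 24 h post-dose by RT-PCR and capillary electrophoresis of 6-FAM-labelled products. Bidirectional fitting against DMSO.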

Assay [18] deals with Nuclear respiratory factor 1 (Homo sapiens) (UniProt Q16656). Briefly: ATG_NRF1_CIS: Attagene CIS-FACTORIAL HepG2 Assay for human Nuclear Respiratory Factor 1 (NRF1) Orphan Gene (AID 2282987). The conditions noted are these: HepG2 NRF1 cis-element reporter, Attagene multiplex; actives raise or lower the signal. A digest of the protocol: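 Fluorescence intensity of labelled reporter cDNA fragments, resolved by capillary electrophoresis, served as readout for NRF1 cis-element activity. Transiently transfected HepG2 cells were dosed for 24 hours; activity in either direction was fitted against DMSO negative control.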

Assay [19] in a line: ATG_NFI_CIS: Attagene CIS-FACTORIAL HepG2 Assay for human Nuclear Factor I (NFI) (AID 2282989). The conditions noted are these: HepG2 cis-regulatory reporter, NFI response element transcription; actives raise or lower the signal. A digest of the protocol:
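Endogenous TF activity in HepG2 cells transiently transfected with cis-element-driven multiplexed reporter units, read 24 h after dosing. Reporter mRNA quantified by RT-PCR, 6-FAM labelling, HpaI digestion and capillary electrophoresis; bidirectional fit versus DMSO.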

Assay [20] is described as follows: ATG_NRF2_ARE_CIS: Attagene CIS-FACTORIAL HepG2 Assay for human Nuclear Factor Erythroid 2 Related Factor 2 (NFR2) response to Antioxidant Response Elements (ARE) (AID 2282992). The conditions noted are these: HepG2 Attagene ARE/NRF2 reporter, transcription factor activity; actives raise or lower the signal. In short, it runs like this:
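Using transiently transfected HepG2 cells exposed for 24 h, reporter mRNA levels were determined by RT-PCR with fluorescent primer extension and capillary electrophoresis, analysed for gain or loss of signal against DMSO.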

Records with an inconclusive call do not appear. Activity calls are given as the source filed them. How the source made its calls, unless noted: active means hit-call score of the fitted dose curve at least 0.9, where 1 is the maximum; inactive means score below 0.9.

Nuclear respiratory factor 1 (Homo sapiens), sequence (Q16656 whole entry, looked up, the tested form may be a part): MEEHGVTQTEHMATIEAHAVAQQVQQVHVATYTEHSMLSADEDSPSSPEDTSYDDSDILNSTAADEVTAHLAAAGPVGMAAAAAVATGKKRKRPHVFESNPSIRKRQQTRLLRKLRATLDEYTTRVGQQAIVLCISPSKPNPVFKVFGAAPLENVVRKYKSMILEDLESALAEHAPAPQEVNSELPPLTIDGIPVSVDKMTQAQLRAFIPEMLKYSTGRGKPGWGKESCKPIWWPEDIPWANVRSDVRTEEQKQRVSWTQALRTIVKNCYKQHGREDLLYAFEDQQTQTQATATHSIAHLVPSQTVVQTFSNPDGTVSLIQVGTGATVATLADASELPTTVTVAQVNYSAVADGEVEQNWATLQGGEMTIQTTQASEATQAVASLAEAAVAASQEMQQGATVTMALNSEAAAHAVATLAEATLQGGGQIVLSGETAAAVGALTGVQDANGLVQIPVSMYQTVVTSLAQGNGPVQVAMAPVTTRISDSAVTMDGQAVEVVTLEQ
Signal transducer and activator of transcription 3 (Homo sapiens), sequence (P40763 whole entry, looked up, the tested form may be a part): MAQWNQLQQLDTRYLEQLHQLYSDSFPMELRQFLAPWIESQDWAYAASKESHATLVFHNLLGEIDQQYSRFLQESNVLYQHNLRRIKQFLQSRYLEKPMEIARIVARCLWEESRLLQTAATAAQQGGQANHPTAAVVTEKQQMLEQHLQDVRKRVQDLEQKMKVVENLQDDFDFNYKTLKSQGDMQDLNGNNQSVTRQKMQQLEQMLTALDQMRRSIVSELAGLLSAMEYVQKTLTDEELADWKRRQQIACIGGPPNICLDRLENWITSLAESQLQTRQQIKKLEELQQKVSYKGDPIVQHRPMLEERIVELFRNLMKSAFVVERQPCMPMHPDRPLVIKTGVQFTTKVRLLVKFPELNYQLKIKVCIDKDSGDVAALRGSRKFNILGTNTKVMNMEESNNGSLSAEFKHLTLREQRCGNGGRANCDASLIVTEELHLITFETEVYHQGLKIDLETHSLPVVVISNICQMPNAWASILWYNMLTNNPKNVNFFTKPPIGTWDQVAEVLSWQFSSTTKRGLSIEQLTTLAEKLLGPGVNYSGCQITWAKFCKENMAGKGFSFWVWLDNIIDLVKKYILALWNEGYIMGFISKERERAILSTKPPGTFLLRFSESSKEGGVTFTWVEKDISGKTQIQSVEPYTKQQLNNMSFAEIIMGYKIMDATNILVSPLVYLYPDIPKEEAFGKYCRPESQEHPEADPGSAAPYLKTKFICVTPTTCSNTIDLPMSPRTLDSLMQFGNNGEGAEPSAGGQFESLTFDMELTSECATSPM
Transcriptional activator Myb (Homo sapiens), sequence (P10242 whole entry, looked up): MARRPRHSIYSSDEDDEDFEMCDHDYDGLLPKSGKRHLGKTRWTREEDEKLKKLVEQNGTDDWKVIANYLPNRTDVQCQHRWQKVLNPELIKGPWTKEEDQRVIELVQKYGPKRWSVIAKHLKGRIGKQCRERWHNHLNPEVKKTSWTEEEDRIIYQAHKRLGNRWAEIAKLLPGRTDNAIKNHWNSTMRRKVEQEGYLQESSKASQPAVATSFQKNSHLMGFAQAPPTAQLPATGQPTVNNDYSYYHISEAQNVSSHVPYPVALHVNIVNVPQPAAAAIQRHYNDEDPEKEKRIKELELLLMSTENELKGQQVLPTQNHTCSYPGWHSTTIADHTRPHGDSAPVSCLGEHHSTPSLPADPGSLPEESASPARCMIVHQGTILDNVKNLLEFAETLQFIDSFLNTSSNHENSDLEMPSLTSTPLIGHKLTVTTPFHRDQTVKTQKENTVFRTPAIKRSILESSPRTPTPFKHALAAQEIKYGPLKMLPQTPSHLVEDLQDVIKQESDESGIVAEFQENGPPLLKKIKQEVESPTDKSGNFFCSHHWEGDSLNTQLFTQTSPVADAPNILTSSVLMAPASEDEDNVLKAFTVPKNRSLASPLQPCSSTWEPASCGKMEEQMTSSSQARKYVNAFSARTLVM
Myc proto-oncogene protein (Homo sapiens), sequence (P01106 whole entry, looked up): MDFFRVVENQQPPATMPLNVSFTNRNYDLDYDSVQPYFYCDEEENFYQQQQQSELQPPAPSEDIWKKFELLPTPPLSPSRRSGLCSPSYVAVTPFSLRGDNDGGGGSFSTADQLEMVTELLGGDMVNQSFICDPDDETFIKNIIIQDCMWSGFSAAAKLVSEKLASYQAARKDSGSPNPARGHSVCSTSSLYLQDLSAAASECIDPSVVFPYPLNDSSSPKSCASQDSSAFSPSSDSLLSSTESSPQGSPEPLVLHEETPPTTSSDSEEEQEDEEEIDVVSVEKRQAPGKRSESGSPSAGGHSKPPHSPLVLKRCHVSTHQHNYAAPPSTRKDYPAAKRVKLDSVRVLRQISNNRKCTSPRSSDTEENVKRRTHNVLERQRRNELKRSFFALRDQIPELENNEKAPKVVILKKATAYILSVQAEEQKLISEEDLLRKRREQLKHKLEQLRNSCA
Nuclear receptor subfamily 1 group I member 2 (Homo sapiens), sequence (O75469 whole entry, looked up, the tested form may be a part): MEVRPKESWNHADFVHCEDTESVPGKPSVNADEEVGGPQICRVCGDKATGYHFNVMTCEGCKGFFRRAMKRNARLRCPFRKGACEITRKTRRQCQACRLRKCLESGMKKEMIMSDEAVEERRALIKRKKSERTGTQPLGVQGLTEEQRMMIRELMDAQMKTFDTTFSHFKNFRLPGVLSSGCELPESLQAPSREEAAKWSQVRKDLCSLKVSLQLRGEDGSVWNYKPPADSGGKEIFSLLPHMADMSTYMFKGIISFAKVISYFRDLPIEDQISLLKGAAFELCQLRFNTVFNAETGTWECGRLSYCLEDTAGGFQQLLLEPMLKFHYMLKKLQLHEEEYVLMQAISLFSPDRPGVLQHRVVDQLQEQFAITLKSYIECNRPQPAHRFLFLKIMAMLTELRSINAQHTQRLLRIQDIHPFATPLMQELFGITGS
Heat shock factor protein 1 (Homo sapiens), sequence (Q00613 whole entry, looked up): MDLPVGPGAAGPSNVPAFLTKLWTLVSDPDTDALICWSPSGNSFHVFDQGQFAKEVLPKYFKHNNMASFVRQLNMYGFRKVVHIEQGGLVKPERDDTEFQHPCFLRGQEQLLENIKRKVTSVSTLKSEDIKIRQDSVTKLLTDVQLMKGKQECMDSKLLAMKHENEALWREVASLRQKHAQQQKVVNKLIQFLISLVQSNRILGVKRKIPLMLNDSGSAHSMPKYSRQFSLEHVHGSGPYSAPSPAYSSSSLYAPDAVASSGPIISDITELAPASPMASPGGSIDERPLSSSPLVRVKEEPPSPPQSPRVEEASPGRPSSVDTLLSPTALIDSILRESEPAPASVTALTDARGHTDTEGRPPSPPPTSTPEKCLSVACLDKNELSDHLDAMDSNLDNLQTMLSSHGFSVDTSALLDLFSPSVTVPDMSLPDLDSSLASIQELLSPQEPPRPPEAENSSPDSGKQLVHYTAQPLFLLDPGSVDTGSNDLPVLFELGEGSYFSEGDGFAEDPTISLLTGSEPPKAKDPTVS
Transcription factor Sp1 (Homo sapiens), sequence (P08047 whole entry, looked up): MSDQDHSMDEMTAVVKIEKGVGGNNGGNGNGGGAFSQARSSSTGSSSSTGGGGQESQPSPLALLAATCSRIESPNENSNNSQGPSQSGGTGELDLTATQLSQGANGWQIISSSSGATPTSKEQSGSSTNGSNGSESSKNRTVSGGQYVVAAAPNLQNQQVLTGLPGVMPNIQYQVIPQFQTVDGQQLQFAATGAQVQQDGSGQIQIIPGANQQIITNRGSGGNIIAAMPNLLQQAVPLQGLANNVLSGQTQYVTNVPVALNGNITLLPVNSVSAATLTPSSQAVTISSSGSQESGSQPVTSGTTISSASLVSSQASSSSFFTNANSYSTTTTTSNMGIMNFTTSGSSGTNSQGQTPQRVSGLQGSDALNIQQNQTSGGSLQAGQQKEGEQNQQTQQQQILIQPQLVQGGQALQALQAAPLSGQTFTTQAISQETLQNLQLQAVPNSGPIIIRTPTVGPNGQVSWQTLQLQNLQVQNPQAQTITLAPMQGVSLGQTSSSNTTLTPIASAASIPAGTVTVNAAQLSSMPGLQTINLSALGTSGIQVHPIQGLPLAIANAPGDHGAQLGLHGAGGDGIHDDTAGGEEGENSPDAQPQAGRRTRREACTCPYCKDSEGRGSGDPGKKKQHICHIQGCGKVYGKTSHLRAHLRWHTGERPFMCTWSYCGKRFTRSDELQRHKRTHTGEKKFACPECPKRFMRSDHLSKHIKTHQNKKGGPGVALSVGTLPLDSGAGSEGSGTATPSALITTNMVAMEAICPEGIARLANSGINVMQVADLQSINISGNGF
Hepatocyte nuclear factor 3-beta (Homo sapiens), sequence (Q9Y261 whole entry, looked up): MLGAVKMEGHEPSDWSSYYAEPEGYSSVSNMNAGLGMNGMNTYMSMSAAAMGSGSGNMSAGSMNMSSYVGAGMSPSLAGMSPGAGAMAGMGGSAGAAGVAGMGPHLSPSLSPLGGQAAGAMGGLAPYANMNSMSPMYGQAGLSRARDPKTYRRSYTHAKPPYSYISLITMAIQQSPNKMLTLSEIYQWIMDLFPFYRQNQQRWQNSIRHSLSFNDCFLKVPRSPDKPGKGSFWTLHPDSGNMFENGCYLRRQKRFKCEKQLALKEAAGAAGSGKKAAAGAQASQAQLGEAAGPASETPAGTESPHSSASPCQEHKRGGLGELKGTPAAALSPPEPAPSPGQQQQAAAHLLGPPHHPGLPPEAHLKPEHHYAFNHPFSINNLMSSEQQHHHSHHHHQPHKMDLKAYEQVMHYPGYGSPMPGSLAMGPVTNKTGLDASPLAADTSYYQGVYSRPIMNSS
Cellular tumor antigen p53 (Homo sapiens), sequence (P04637 whole entry, looked up, the tested form may be a part): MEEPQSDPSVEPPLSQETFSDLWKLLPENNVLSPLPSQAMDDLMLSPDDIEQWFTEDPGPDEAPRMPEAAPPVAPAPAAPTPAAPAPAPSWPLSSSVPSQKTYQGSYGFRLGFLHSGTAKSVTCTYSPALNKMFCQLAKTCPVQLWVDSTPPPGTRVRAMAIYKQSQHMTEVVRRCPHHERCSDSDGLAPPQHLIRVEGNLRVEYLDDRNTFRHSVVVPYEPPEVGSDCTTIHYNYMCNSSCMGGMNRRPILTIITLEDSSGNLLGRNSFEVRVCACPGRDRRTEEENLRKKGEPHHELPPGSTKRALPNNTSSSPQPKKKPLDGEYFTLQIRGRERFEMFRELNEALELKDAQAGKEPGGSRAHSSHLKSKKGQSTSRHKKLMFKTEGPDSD

By AC50 is commonly meant the midpoint of the concentration-response curve, whichever way the signal moves. Regarding `COc1c2occc2cc2ccc(=O)oc12`, the compound was classed as inactive in [1], in assay [2], in [3], in [4], in assay [5] and in assay [6]. Further, the result in [7], in assay [8], in [9], in assay [11], in assay [12] and in assay [13] was inactive. For the same compound, the compound was called inactive in assay [14] and in assay [16]. For the same compound, the results for the AC50 in [10] and in assay [15] were 53.7 µM (active) and 14.5 µM (active), respectively.
On to `Cc1ccccc1S(N)(=O)=O`, for which the compound was called inactive in assay [1], in assay [17], in [2], in assay [3], in [4] and in assay [5]. Besides, the compound was called inactive in assay [6], in assay [7], in [8], in assay [9], in [11] and in [18]. In addition, the compound was classed as inactive in assay [19], in assay [12], in assay [20], in assay [13], in assay [14] and in [15]. The compound was called inactive in [16]. Moreover, the AC50 in assay [10] was 26.5 µM (active).
On to `O=C1NC(=O)[C@@H]2CC=CC[C@H]12`, for which the compound was classed as inactive in assay [1], in assay [17], in [2], in assay [3], in assay [4] and in [5]. In addition, the call in assay [6], in [7], in assay [8], in assay [9], in [10] and in assay [11] was inactive. Besides, the compound was called inactive in assay [18], in assay [19], in [12], in assay [20], in [13] and in assay [14]. Besides, the result in [15] and in [16] was inactive.
Consider `CO[Si](CCCNCCN)(OC)OC`, for which the call in [1], in assay [17], in assay [2], in assay [3], in [4] and in assay [5] was inactive. Further, the compound was classed as inactive in assay [6], in assay [7], in [8], in assay [9], in assay [10] and in assay [11]. The compound was classed as inactive in assay [18], in assay [19], in [12], in assay [20], in [13] and in [16].
